Data on 24 compounds can be found in PubChem BioAssay (NCI).

“And” between values parts separate entries of the source, which are not always exact repeats. Equal entries are not always repeated. About 83,000 compounds went through this panel and 20% of them were active in at least one assay; those are over-represented in the sample as a whole.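 A percent growth of 40 corresponds to 60% growth inhibition; 0 means no net growth; -100 means all cells died. Active threshold: below 10.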 The source made the active and inactive calls.

This test deals with HL-60(TB) leukemia. Nature of the test: NCI-60 one-dose screen, 48 h (100 = growth as untreated, 0 = no growth, -100 = all killed). The following applies: 10 µM unless noted.
For the compound `COc1ccc(-c2c(C)noc2-c2ccc(O)cc2O)cc1`, the growth was 64.9% (inactive).

As to `C#Cc1cccc(NC(=O)Nc2ccc(NC(=O)CCl)cc2)c1`, the growth is 0.172% [8.25 µM] (active).

Turning to `CCc1c(C)c2cc(-n3c(-c4ccc(OC)cc4)csc3=N)c(O)c(C)c2oc1=O`, the growth was -28.2% (active).

Regarding `CC(C)(C)[Si](C)(C)OC1[C@@H](COC(N)=O)O[C@@H](n2cnc3c(N)ncnc32)[C@H]1O[Si](C)(C)C(C)(C)C` (some centres undefined), the growth was -18% (active).

For `COc1ccc(C2C3=C(COC3=O)N(CCO)c3cc4c(cc32)CCC4)cc1` (centres undefined), the growth is 4.72% (active).

For `C(=C\c1nc2ccccc2[nH]1)/c1nc2ccccc2[nH]1`, the growth was 93.4% (inactive).

With `C#CCOc1cccc(Nc2ncnc3c(NC(=O)C=C)cccc23)c1`, the growth was -4.75% (active).

With `C=C(C)[C@@H]1CCC[C@]2(COS(=O)(=O)c3ccc(C)cc3)CC[C@]3(C)[C@@H](CC[C@@H]4[C@@]5(C)CCCNC(C)(C)[C@@H]5CC[C@]43C)[C@@H]12`, the growth is -35% (active).

On to `NC(=S)NN=C1CCC(C2CCCCC2)CC1` (centres undefined), for which the growth is 91.2% (inactive) and 70.9% (inactive).

On to `O=C(/C=C/c1cn(-c2ccccc2)nc1-c1ccc([N+](=O)[O-])cc1)c1ccc(Cl)cc1`, for which the growth was 69.1% (inactive).

As for `Cc1cc(=O)[nH]c2c(C#N)cnn12`, the growth was 106% (inactive).

Regarding `O=C(O)CNC1=C(Cl)C(=O)c2ccccc2C1=O`, the growth was 122% (inactive).

Take `CCOC(=O)c1sc2ncc(-c3ccc(C)cc3)n2c1C`: the growth is 75.4% (inactive).

Turning to `O=[N+]([O-])c1ccc2[nH]cc(-c3c4ccccc4cc4[nH]c5ccc([N+](=O)[O-])cc5c34)c2c1`, the growth is 11.7% (inactive).

On to `Cc1cccc(Cl)c1NC(=O)c1ccc2nc(NC(=O)NCCN(C)C)sc2c1`, for which the growth was 115% (inactive).

Consider `Cc1nc(N)sc1Sc1nc2ccc(Cl)cc2c(=O)n1-c1ccc(Oc2ccccc2)cc1`, for which the growth is 59.4% (inactive).

Take `c1cc2[nH]ncc2cc1-c1nc2ccc3[nH]ncc3c2c2c1CCCC2`: the growth is -18.3% (active).

In the case of `O=[N+]([O-])c1ccc(NS(=O)(=O)c2cc(Cl)ccc2Cl)c2ccccc12`, the growth is 33.4% (inactive).

`N#Cc1ccc(OC(=O)Nc2cc(Cl)cc(Cl)c2)cc1`: the growth is -0.568% [100 µM] (active).

Take `O=C(Nc1ccc2ncnc(Nc3ccc(F)c(Cl)c3)c2c1)c1ccccc1`: the growth was 82.2% (inactive).

In the case of `COc1ccc(-c2csc(NC(=O)N3CCN(c4cc5c(cc4F)c(=O)c(C(=O)O)cn5C4CC4)CC3)n2)cc1`, the growth was -11.6% (active).

As to `COc1cccc(C(=O)N(c2ccc(F)c(F)c2)C(C(=O)NC(C)(C)C)c2cc3c(C)cc(C)cc3nc2Cl)c1` (centres undefined), the growth was 63.3% (inactive).

For `O=C(O)c1c2c(nc3ccccc13)Cc1ccccc1-2`, the growth was 92.8% (inactive) and 112% (inactive).

In the case of `C=C[C@]1(C)C=C2C(=O)[C@@]3(O)OC(=O)[C@@]4(CCCC(C)(C)[C@H]34)[C@@]2(O)CC1`, the growth was -25% (active).
